We go through 8 compounds from PubChem BioAssay (NCI).

The structures appear in SMILES notation. About 83,000 compounds went through this panel and 20% of them were active in at least one assay; those are over-represented in the sample as a whole.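 The test compound was applied at a single concentration to cells in 96-well plates for 48 hours, and percent growth was recorded.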 Values without a mark were called inactive. Active and inactive are the calls of the source. How the source made its calls: active means growth percent below 10; inactive means the rest.

Test systems include HCT-15 colon; HT29 colon; SNB-75 CNS; SNB-19 CNS; U251 CNS; PC-3 prostate; SK-MEL-5 melanoma; UACC-62 melanoma; LOX IMVI melanoma; SK-MEL-28 melanoma; SK-MEL-2 melanoma; EKVX NSCLC; SN12C renal; UO-31 renal; TK-10 renal; ACHN renal; CAKI-1 renal; A498 renal; CCRF-CEM leukemia; MOLT-4 leukemia.
Test in all cases: NCI-60 one-dose screen, 48 h (100 = growth as untreated, 0 = no growth, -100 = all killed)
Settings in all cases: 10 µM unless noted

As to `O=C(c1ccccc1)C1C(=O)N2C(=S)N(c3ccccc3)C(=O)C2C1c1ccc(Cl)cc1` (stereo not given), the growth is 105% in the assay with HCT-15 colon; 111% with HT29 colon; 96.5% in the assay on SNB-75 CNS; 93.8% in the assay on SNB-19 CNS; 98.4% in the assay on U251 CNS; 86.7% in the assay with PC-3 prostate. Besides, the growth was 91.6% with SK-MEL-5 melanoma; 88% with UACC-62 melanoma; 90.2% in the assay on LOX IMVI melanoma; 93.8% with SK-MEL-28 melanoma; 99.5% in the assay with SK-MEL-2 melanoma; 100% in the assay on EKVX NSCLC. Besides, the growth in the assay with SN12C renal was 91.7%; with UO-31 renal it was 66.8%; with TK-10 renal it was 126%; in the assay on ACHN renal it was 91.8%; in the assay on CAKI-1 renal, 82.9%; in the assay on A498 renal, 81.9%. Further, the growth in the assay with CCRF-CEM leukemia was 98%; in the assay with MOLT-4 leukemia, 102%.
Regarding `CCOC(=O)c1[nH]c(=O)c2c(C)nc(-c3ccccc3)cc2c1O`, the growth is 100% in the assay on HCT-15 colon; 113% with HT29 colon; 118% in the assay on SNB-75 CNS; 104% with SNB-19 CNS; 117% in the assay with U251 CNS; 72.1% in the assay on PC-3 prostate. Moreover, the growth was 96.7% in the assay with SK-MEL-5 melanoma; 109% in the assay with UACC-62 melanoma; 112% in the assay on LOX IMVI melanoma; 105% with SK-MEL-28 melanoma; 84.8% in the assay on SK-MEL-2 melanoma; 98.8% with EKVX NSCLC. In addition, the growth with SN12C renal was 88.8%; with UO-31 renal it was 90%; in the assay with TK-10 renal it was 178%; with ACHN renal it was 110%; in the assay with CAKI-1 renal it was 109%; with A498 renal it was 72.6%. The growth is 91.8% in the assay on CCRF-CEM leukemia and 98.1% in the assay on MOLT-4 leukemia.
As for `O=CC1(C2(C=O)c3ccccc3-c3ccccc32)c2ccccc2-c2ccccc21`, the growth is -36.4% (active) with HCT-15 colon; -53.9% (active) in the assay with HT29 colon; -79.2% (active) in the assay with SNB-75 CNS; -83% (active) in the assay with SNB-19 CNS; -63% (active) in the assay on U251 CNS; -64.5% (active) with PC-3 prostate. Further, the growth in the assay on SK-MEL-5 melanoma is -83.7% (active); with UACC-62 melanoma, -61.5% (active); with LOX IMVI melanoma, -61% (active); with SK-MEL-28 melanoma it was -38.2% (active); in the assay with SK-MEL-2 melanoma, -44.4% (active); with EKVX NSCLC it was -78.4% (active). Moreover, the growth in the assay on SN12C renal was -29.1% (active); in the assay with UO-31 renal, -89.3% (active); in the assay with TK-10 renal, -79.9% (active); in the assay on ACHN renal, -79% (active); in the assay with CAKI-1 renal, -78.2% (active); in the assay on A498 renal, -84.1% (active). In addition, the growth in the assay with CCRF-CEM leukemia is -5.1% (active); with MOLT-4 leukemia, -47.4% (active).
For the compound `O=C(c1ccc(-c2ccccc2)cc1)c1ccc([N+](=O)[O-])cc1`, the growth in the assay with HCT-15 colon is 103%; with HT29 colon it was 104%; with SNB-75 CNS it was 105%; in the assay with SNB-19 CNS, 101%; in the assay on U251 CNS it was 99%; in the assay on PC-3 prostate it was 86.7%. Also, the growth in the assay on SK-MEL-5 melanoma is 97.3%; in the assay with UACC-62 melanoma it was 92.7%; in the assay with LOX IMVI melanoma it was 98.4%; in the assay with SK-MEL-28 melanoma it was 122%; in the assay on SK-MEL-2 melanoma, 104%; with EKVX NSCLC it was 98%. Also, the growth in the assay with SN12C renal was 104%; in the assay on UO-31 renal, 97.5%; with TK-10 renal, 124%; in the assay on ACHN renal, 97.5%; with CAKI-1 renal, 88.1%; in the assay on A498 renal, 124%. Moreover, the values for the growth in the assay with CCRF-CEM leukemia and with MOLT-4 leukemia were 89% and 52.6%, respectively.
In the case of `O=C(Nc1cccc([N+](=O)[O-])c1)c1cc2ccccc2cc1O`, the growth with HCT-15 colon is 12.8%; in the assay with HT29 colon, 13.4%; in the assay with SNB-75 CNS, 6.46% (active); with SNB-19 CNS it was 25.8%; in the assay on U251 CNS it was 6.12% (active); with PC-3 prostate, 0.633% (active). For the same compound, the growth in the assay with SK-MEL-5 melanoma is -53.6% (active); in the assay on UACC-62 melanoma, 18.8%; in the assay with LOX IMVI melanoma, 10%; in the assay with SK-MEL-28 melanoma, 28.1%; with SK-MEL-2 melanoma it was 1.68% (active); with EKVX NSCLC, 3.68% (active). For the same compound, the growth is 0.988% (active) with SN12C renal; 4.6% (active) in the assay with UO-31 renal; 17.4% with TK-10 renal; 0.0296% (active) in the assay with ACHN renal; -22.9% (active) in the assay on CAKI-1 renal; 1.58% (active) in the assay on A498 renal. Also, the growth is -12.7% (active) with CCRF-CEM leukemia and -44.6% (active) in the assay on MOLT-4 leukemia.
As for `C=C1CC[C@@H]2[C@](C)(COC(C)=O)[C@H](OC(C)=O)CC[C@@]2(C)[C@@H]1CC(Sc1ccccc1)C1=CCOC1=O` (stereo not given in full), the growth in the assay on HCT-15 colon was -38.4% (active); in the assay on HT29 colon, -39.3% (active); in the assay with SNB-75 CNS, 87%; in the assay on SNB-19 CNS, 51.8%; in the assay on U251 CNS it was 22.9%; in the assay with PC-3 prostate, 36.4%. Besides, the growth was 13.5% in the assay on SK-MEL-5 melanoma; -1.75% (active) with UACC-62 melanoma; -83.9% (active) in the assay with LOX IMVI melanoma; 6.34% (active) in the assay on SK-MEL-28 melanoma; -1.66% (active) with SK-MEL-2 melanoma; 57.7% in the assay on EKVX NSCLC. Also, the growth is 1.3% (active) with SN12C renal; 35.6% with UO-31 renal; 11.4% with TK-10 renal; -13.7% (active) in the assay on ACHN renal; 90.6% with CAKI-1 renal; 86.3% in the assay on A498 renal. The growth with CCRF-CEM leukemia was -5.24% (active); in the assay on MOLT-4 leukemia it was -3.93% (active).
Consider `C#CCOc1ccc2ncnc(Nc3cccc(NC(=O)C=C)c3)c2c1`, for which the growth in the assay with HCT-15 colon was 71.1%; in the assay on HT29 colon it was 42.7%; in the assay on SNB-75 CNS, 60.5%; in the assay on SNB-19 CNS it was 73.9%; with U251 CNS, 73.1%; in the assay with PC-3 prostate, 82.2%. The growth was 77.5% with SK-MEL-5 melanoma; 64.1% with UACC-62 melanoma; 62.5% with LOX IMVI melanoma; 86.3% with SK-MEL-28 melanoma; 70.8% in the assay on SK-MEL-2 melanoma; 51.6% in the assay on EKVX NSCLC. Also, the growth in the assay on SN12C renal was 65.3%; with UO-31 renal, 41.3%; in the assay with TK-10 renal it was 45.2%; in the assay on ACHN renal, 45.8%; with CAKI-1 renal it was 45.5%; in the assay on A498 renal, 47.7%. Besides, the growth with CCRF-CEM leukemia was 79.9%; in the assay with MOLT-4 leukemia, 60.6%.
Take `N#C/C(=C\c1ccc(-c2ccc(Cl)cc2)o1)C(=O)Nc1ncc(Cc2ccc(Cl)cc2)s1`: the growth in the assay with HCT-15 colon was 37.6%; in the assay with HT29 colon, 62.4%; in the assay on SNB-75 CNS, -31.1% (active); in the assay on SNB-19 CNS, 79.1%; in the assay with U251 CNS it was -33.9% (active); with PC-3 prostate, 28.8%. The growth with SK-MEL-5 melanoma is 94.7%; with UACC-62 melanoma it was 46.1%; in the assay on LOX IMVI melanoma it was 15.5%; in the assay with SK-MEL-28 melanoma it was 34.2%; in the assay on SK-MEL-2 melanoma, 95.4%; in the assay on EKVX NSCLC it was 33.7%. For the same compound, the growth in the assay on SN12C renal is -0.639% (active); in the assay with UO-31 renal, 42.1%; in the assay with TK-10 renal, 19.8%; in the assay with ACHN renal, 5.97% (active); with CAKI-1 renal, 39.1%; with A498 renal it was 69.9%. Moreover, the growth with CCRF-CEM leukemia is 41.4%; in the assay with MOLT-4 leukemia it was 78.3%.
